Compounds with a hit are over-represented: about 4.2% of the library has one in this group of screens.
12-LOX inh = Primary qHTS assay for inhibitors of human arachidonate 12S-lipoxygenase (ALOX12): Round 2; Polyunsaturated fatty acid lipoxygenase ALOX12 (Homo sapiens), P18054; 580,000 compounds, 1.1% hits; purified 12hLO, xylenol orange hydroperoxide absorbance; Potency, µM (doses to about 108 µM), usual class: inhibitors
Target sequence (P18054 whole entry, looked up): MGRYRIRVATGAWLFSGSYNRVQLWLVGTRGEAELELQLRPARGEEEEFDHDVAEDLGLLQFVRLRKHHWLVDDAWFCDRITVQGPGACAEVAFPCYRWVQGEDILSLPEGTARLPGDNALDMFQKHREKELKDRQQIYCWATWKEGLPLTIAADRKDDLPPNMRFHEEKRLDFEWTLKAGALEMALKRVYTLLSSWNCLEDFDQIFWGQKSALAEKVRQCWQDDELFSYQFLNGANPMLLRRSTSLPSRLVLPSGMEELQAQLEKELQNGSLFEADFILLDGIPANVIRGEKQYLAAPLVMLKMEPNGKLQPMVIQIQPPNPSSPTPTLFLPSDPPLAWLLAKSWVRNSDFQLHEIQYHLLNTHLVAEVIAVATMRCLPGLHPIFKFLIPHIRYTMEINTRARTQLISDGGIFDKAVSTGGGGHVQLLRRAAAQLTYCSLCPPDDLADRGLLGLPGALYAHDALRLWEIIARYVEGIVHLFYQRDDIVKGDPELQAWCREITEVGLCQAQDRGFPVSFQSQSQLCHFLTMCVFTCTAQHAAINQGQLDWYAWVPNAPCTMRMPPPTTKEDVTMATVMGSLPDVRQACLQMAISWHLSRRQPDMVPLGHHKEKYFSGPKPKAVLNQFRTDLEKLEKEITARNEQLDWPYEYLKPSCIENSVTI
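Hydroperoxide product was detected by ferrous iron/xylenol orange as the 573 to 405 nm absorbance ratio. Arachidonic acid at 40 uM (final) was turned over for 30 min at room temperature by 150 nM human 12hLO, pH 7.0 Hepes buffer, after 15 min compound preincubation.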
VDR inh = Inhibitors of the vitamin D receptor (VDR): qHTS; Vitamin D3 receptor (Homo sapiens), P11473; VDR-SRC2-3 peptide fluorescence polarization, 2 h; Potency, µM, hits mostly inhibitors; 400,000 compounds, 0.93% hits
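Compounds are added to VDR with labelled SRC2-3 coactivator peptide and held 2 h at room temperature. Inhibition of the VDR–peptide interaction is then read as a change in fluorescence polarization.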
PLK1 PBD block = qHTS for Inhibitors of PLK1-PDB (polo-like kinase 1 - polo-box domain): Primary Screen; Potency, µM, hits mostly inhibitors; 360,000 compounds, 2.8% hits; Serine/threonine-protein kinase PLK1 (Homo sapiens), P53350; Plk1 PBD binding of FITC phosphopeptide, fluorescence polarization; further: series mostly up to about 57 µM; nearly all actives have a fitted effect of over 65% in size
Sfp PPTase inh = qHTS Assay for Inhibitors of Bacillus subtilis Sfp phosphopantetheinyl transferase (PPTase); 4'-phosphopantetheinyl transferase ffp (Bacillus subtilis), Q9F4F7; Biochemical Sfp PPTase activity, qHTS; Potency, µM, usual class: inhibitors; 310,000 compounds, 3.5% hits;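 further: the enzyme is Sfp with the accession as filed and its product quenches rhodamine fluorescence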
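Fluorescence-quenching assay with 15 nM Sfp, 5 uM rhodamine-CoA and 12.5 uM BHQ-2-labelled ybbR peptide in pH 7.6 Hepes/MgCl2 buffer. Enzyme was pre-incubated with compound for 15 min at room temperature. Rate was taken from the 30-min fluorescence change (525/598 nm).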
USP1-UAF1 confirm = Inhibitors of USP1/UAF1: Hit Validation in Primary Assay. Potency, µM (highest dose often 56.8 µM), usual class: inhibitors. shares compounds with VDR inh. 50 compounds, 50% hits. Ub-Rhodamine cleavage, fluorescence kinetic read
VDR confirm = qHTS for Inhibitors of the vitamin D receptor (VDR): Hit Validation in Primary Screen | VDR-coactivator inhibition assay, qHTS confirmation | shares compounds with VDR inh | Potency, µM, most hits filed as inhibitors | AID 602199, 2012 | 840 compounds, 89% hits
VDR FP fluor = qHTS for Inhibitors of the vitamin D receptor (VDR): Hit Validation using a Fluorescein Assay | shares compounds with VDR inh | VDR-coactivator binding, fluorescein fluorescence polarization | AID 602200, 2012 | Potency, µM (titrated, usually from 57.1 µM), actives largely listed as inhibitors | 840 compounds, 48% hits
VDR bla = qHTS for Inhibitors of the vitamin D receptor (VDR): Hit Validation using a Beta-Lactamase Assay. shares compounds with VDR inh. VDR beta-lactamase reporter cells, FRET ratio; cells co-treated with VDR agonist LG190178. Potency, µM (doses to about 46.1 µM), most hits filed as inhibitors. 840 compounds, 23% hits
VDR cytotox = qHTS for Inhibitors of the vitamin D receptor (VDR): Hit Validation using a Cytotoxicity Assay | shares compounds with VDR inh | 840 compounds, 18% hits | cytotoxicity counter-screen, cell viability, qHTS | Potency, µM (top dose mostly 48.3 µM), hits mostly cytotoxic; further: nearly all actives have a fitted effect of over 75% in size
Hits are given with their value; . = inactive; ? = inconclusive; / = not tested or not shown; ! = not active in a repeat. The call rests on the fitted dose curve; in most records, active means well fitted curve in the direction sought with a large enough effect; inconclusive means small, poorly fitted or top-dose-only effect, or another doubt; inactive means no such curve, though single readings can be large; an effect the other way counts as inactive or inconclusive.

SMILES | 12-LOX inh | VDR inh | PLK1 PBD block | Sfp PPTase inh | VDR confirm | VDR FP fluor | VDR bla | VDR cytotox | others
O=C(/C=C/c1ccc(Cl)cc1)c1ccc([N+](=O)[O-])o1 | . | 11.2µM | ? | / | 1.26 | 1µM | 7.31µM | .
CN(C(=O)CC1C(=O)NCCN1Cc1ccccc1F)C1CCOCC1 (stereo not given) | ? | . | . | . | / | / | / | /
O=C(O)c1ccc(S(=O)(=O)c2ccc([N+](=O)[O-])cc2[N+](=O)[O-])cc1 | . | 22.4µM | 8.44µM | 79.4µM | 10.6 | ? | . | .
CC(C)c1nnc(NC(=O)CCS(=O)(=O)c2nc(-c3cccs3)cc(C(F)(F)F)n2)s1 | . | 22.4µM | ? | . | 9.47 | ? | ? | ?
O=C(NCc1ccccc1)c1nc(S(=O)(=O)Cc2ccc(F)cc2)ncc1Cl | ? | 31.6µM | / | / | 3.16 | 7.94µM | 20.6µM | 18.9µM
O=C(NCc1cccnc1)/C(=C\c1ccc(-c2ccc(Br)cc2)o1)S(=O)(=O)c1ccccc1 | . | 39.8µM | ? | . | 33.6 | ? | 5.8µM | 20.6µM
COCCN(C(=O)C1CC1)c1nnc(-c2ccc(C)cc2)s1 | . | . | . | . | / | / | / | /
CCC(C)Sc1c(C(C)C)cnc2c1c(=O)n(C)c(=O)n2C (stereo not given) | ? | . | / | / | / | / | / | /
Cc1ccc(NC(=O)c2nc(S(=O)(=O)Cc3ccccc3)ncc2Cl)cc1 | . | 25.1µM | ? | ? | 18.9 | ? | ? | ?
c1ccc(Oc2cc(CNc3ncccn3)ccn2)cc1 | . | / | / | / | / | / | / | /
Cc1ccc(NC(=O)N2CCC(N3C(=O)C4(CCCCC4)C3c3ccncc3)CC2)cc1C (stereo not given) | . | / | / | / | / | / | / | /
O=C1/C(=C\c2cc([N+](=O)[O-])ccc2O)SC(=S)N1Cc1ccc(Cl)cc1 | . | ? | . | ? | / | / | / | /
C/C(=N/Nc1cc(C)c2ccccc2n1)c1cccs1 | . | / | / | / | / | / | / | /
CCOC(=O)N1CCN(C(=O)c2ccc(SC)cc2OC)CC1 | . | . | . | . | / | / | / | /
C[C@H](CO)N1C[C@H](C)[C@@H](CN(C)C(=O)Nc2ccc3c(c2)OCCO3)OCc2cnnn2CCCC1=O | . | / | . | / | / | / | / | /
O=C(NC1CCN(C(=S)NCCc2ccccc2)CC1)C1CC1 | . | . | . | ? | / | / | / | /
O=C(Nc1ccc(F)cc1)c1nc(S(=O)(=O)Cc2ccccc2)ncc1Cl | . | ? | 16.8µM | ? | 3.55 | 2.82µM | 3.26µM | 18.9µM
Cc1cccc(-c2c(O)cc(=O)[nH]c2Cl)c1 | ? | . | . | ? | / | / | / | /
CN(C)N1C(N)=C(C#N)C(c2ccsc2)C2=C1CCCC2=O (stereo not given) | . | ? | . | . | / | / | / | /
O=C(CCS(=O)(=O)c1nc(-c2ccc3c(c2)OCO3)cc(C(F)(F)F)n1)Nc1ccc(Br)cc1 | . | 12.6µM | / | / | 3.16 | 3.55µM | 23.1µM | ?
CCO[C@H]1OC(C(=O)N2CCOCC2)=C[C@@H](c2ccccc2)[C@@H]1CCCO | . | . | . | . | / | / | / | /
N#C/C(=C1\C(=O)Nc2c(Cl)cc(Cl)cc21)c1nnc2n1CCCCC2 | . | 28.2µM | ? | ? | 6.7 | 25.1µM | . | .
COC(=O)/C=C/c1ccc2c(c1)OCO2 | ? | . | . | . | / | / | / | /
O=C(NCc1cccnc1)C1CN(S(=O)(=O)c2cccs2)CC12CCCCC2 (stereo not given) | . | / | / | / | / | / | / | /
CCOc1ccc(NC(=O)CSc2oc(-c3ccc(C)cc3)nc2S(=O)(=O)c2ccc(C)cc2)cc1 | . | . | / | / | / | / | / | /
SMILES | 12-LOX inh | VDR inh | PLK1 PBD block | Sfp PPTase inh | VDR confirm | VDR FP fluor | VDR bla | VDR cytotox | others
CCCCC1C(=O)N(c2ccccc2)N(c2ccc(O)cc2)C1=O (stereo not given) | ? | 11.2µM! | 23.8µM | . | ? | 14.1µM | 6.51µM | 21.2µM
O=C(CCS(=O)(=O)c1cc2c3c(c1)CCN3C(=O)CC2)NCc1ccc(Cl)cc1 | . | . | / | / | / | / | / | /
O=[N+]([O-])c1ccccc1SNc1ccccc1 | . | / | . | / | / | / | / | /
Cc1cccc(OCC(=O)NCc2ccc3c(c2)CCN3C(=O)c2ccccc2)c1 | . | . | / | / | / | / | / | /
CN1CCC2(CC1)N=C(c1ccc(F)cc1)C(=S)N2C(=O)c1ccc(C(C)(C)C)cc1 | ? | ? | 23.8µM | 50.1µM | ? | ? | ? | ?
C=CCn1cccc(/C=C/C(=O)c2ccc(C(C)(C)C)cc2)c1=S | . | ? | . | . | 7.08 | 7.08µM | ? | ?
CC1(CC(=O)N/N=C/c2ccc(-c3ccc(C(=O)O)cc3)o2)OCCO1 | . | . | . | . | / | / | / | /
Cc1ccccc1CN(C)C(C(=O)NC1CC1)c1ccccc1 (stereo not given) | . | / | / | / | / | / | / | /
COC(=O)c1csc(S(=O)(=O)N2CCOCC2)c1OC | . | . | . | . | / | / | / | /
Cc1nnc(NC(=O)c2nc(S(=O)(=O)Cc3ccccc3)ncc2Cl)s1 | ? | ? | . | ? | 15.8 | 12.6µM | 2.31µM | 4.23µM
CCOC(=O)c1c(-c2ccccc2)csc1NC(=O)c1cc(-c2cccc(OC)c2)on1 | . | 79.4µM | / | / | 22.4 | 15.8µM | . | .
O=C(O)COc1cccc(-c2ocnc2-c2nc(-c3ccccc3)c(-c3ccccc3)o2)c1 | . | ? | / | ? | / | / | / | / | USP1-UAF1 confirm=59.1µM
CC(N=Cc1cccc(O)c1O)c1ccccc1 (stereo not given) | / | 50.1µM | ? | ? | 20 | 10µM | 11.6µM | .
COc1ccc(NC(=O)C(Cc2ccccc2)n2cccc2)cc1 (stereo not given) | . | . | . | . | / | / | / | /
Cn1cnc([N+](=O)[O-])c1S(=O)(=O)c1cccc(Cl)c1 | . | 44.7µM | ? | . | ? | 25.1µM | ? | 10µM
COc1ccc(Cl)cc1NC(=O)CCS(=O)(=O)c1nc(-c2cccs2)cc(C(F)(F)F)n1 | . | 20µM | / | / | 5.01 | 3.55µM | 18.4µM | ?
